Tested on: T1, YSK1
T1 construct: gene STK25
Details: concentration: 1 μM, replicates: in singlicate; n = 1
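Further: KINOMEscan kinase panel screen.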

| SMILES | %Inh [%] |
| --- | --- |
| Nc1nc(N)c2nc(-c3ccccc3)[nH]c2n1 [SKF-12778] | 0 |
| COc1cc2nccc(Nc3cccc(Oc4ccccc4)c3)c2cc1OC.Cl [GW284543] | 0 |
| CCc1ccc(-c2ccc3c(c2)-c2nn(C)cc2S(=O)(=O)N3C)cc1 | 0 |
| O=C(NCc1cccs1)c1cc(C(=O)c2c(Cl)cccc2Cl)c[nH]1 [GW823670] | 11 |
| CCCC(=O)Nc1n[nH]c2ncc(-c3cccc4ccccc34)cc12 [SB-642057] | 8 |
| CCC(=O)c1c(-c2ccccc2)c2cc(Cl)ccc2c(=O)n1Cc1cc(S(C)(=O)=O)n(CC(F)F)n1 | 0 |
| Nc1ncnc2c1ncn2-c1cccc(F)c1 [SKF-97560] | 0 |
| Cc1c(Cn2c(C)nn3c(=O)cc(N4CCO[C@H](C)C4)nc23)cccc1C(F)(F)F [GSK2373690] | 6 |
| COc1cc(Nc2nccc(N3CCC(NC(=O)C4COc5ccccc5O4)C3)n2)cc(OC)c1OC (stereo not drawn) [GSK1379761] | 0 |
| Cc1ccccc1COc1cc(-n2cnc3cc(Cl)ccc32)sc1C(N)=O [GW813349] | 0 |
| Cc1ccc(-c2ccc3c(ccc4sc5c(c43)NC[C@@H](C)N=C5N(C)C)n2)cn1 | 0 |
| Fc1cccc(CSc2nnc(-c3ccc4c(c3)CCO4)o2)c1 | 0 |
| CN1C(=O)C(Nc2cc(Cl)c(O)c(Cl)c2)=C(c2ccc(Cl)cc2)C1=O [SB-404321] | 0 |
| CCC(=O)c1c(-c2ccccc2)c2cc(Cl)ccc2c(=O)n1Cc1ccc(C(=O)O)cc1 | 0 |
| COc1cc(Nc2nccc(N3CCC(NC(=O)C(C)c4ccc(Cl)cc4)C3)n2)cc(OC)c1OC (stereo not drawn) [GSK1379757] | 6 |
| C[C@@H]1CC[C@H](C(=O)NC2CCCCC2)CN1c1cc(-c2ccc3c(N)n[nH]c3c2)nc(N)n1 [GSK2291363] | 24 |
| COc1ccc(-c2coc3ccc(-c4nnc(SCc5cccc(C#N)c5)o4)cc23)cc1 | 0 |
| CCS(=O)c1ccc(-c2coc3ccc(-c4nnc(C)o4)cc23)cc1 (stereo not drawn) | 0 |

| SMILES | %Inh [%] |
| --- | --- |
| Cc1cc(Nc2nc(-c3cccc(C)n3)nc3ccccc23)ccn1 [GW872411] | 0 |
| COC(=O)c1c(-c2ccccc2)c2cc(Br)ccc2c(=O)n1Cc1ccc(S(C)(=O)=O)cc1 | 4 |
| Nc1nccc2scc(-c3ccc4c(c3)CCN4C(=O)Cc3ccccc3)c12 [GSK2576924] | 0 |
| O=C(NCCNc1ccnc(Nc2ccc(F)cc2)n1)Nc1ccc2c(c1)OCO2 [GSK1379882] | 17 |
| COC(=O)c1c(-c2ccccc2)c2cc(Br)ccc2c(=O)n1Cc1ccc(NC(=O)CCC(=O)O)cc1 | 0 |
| Nc1ncnc2c1ncn2-c1ccc(Cl)cc1 [AH2635] | 0 |
| O=C(Nc1n[nH]c2cc(-c3ccccc3F)ccc12)C1CC1 [SB-733371] | 0 |
| Nc1n[nH]c2nnc(-c3ccccc3)c(-c3ccccc3)c12 [GW554060] | 0 |
| FC(F)(F)c1ccc(-c2ncn(CCCN3CCOCC3)c2-c2ccncc2)cc1 [SB-217780] | 0 |
| COc1ccc(-n2cnc3c(N)ncnc32)cc1 [SKF-97236] | 0 |
| CCC(=O)c1c(-c2ccccc2)c2cc(Cl)ccc2c(=O)n1Cc1cc(C(=O)NC2CC2)n(C)n1 | 4 |
| CCC(=O)c1c(-c2ccccc2)c2cc(Cl)ccc2c(=O)n1Cc1cc(S(C)(=O)=O)n(CCC(C)(C)O)n1 | 0 |
| COC(=O)c1c(-c2ccccc2)c2cc(C)ccc2c(=O)n1Cc1ccccc1 | 0 |
| COc1cc(Nc2ccnc3ccc(C(F)(F)F)cc23)cc(OC)c1OC [GW577382] | 1 |
| COc1ccc(-c2cc3c(C)nc(N)nc3n([C@H]3CC[C@H](OCCO)CC3)c2=O)cn1 | 0 |
| Cc1nnc(-c2ccc3ncn(-c4ccc(S(C)=O)cc4)c3c2)o1 (stereo not drawn) | 0 |
| COc1cc2ncn(-c3cc(OCc4ccc(S(C)(=O)=O)cc4)c(C(N)=O)s3)c2cc1OC [GW869979] | 0 |
| CCC(=O)c1c(-c2ccccc2)c2cc(Cl)ccc2c(=O)n1Cc1cc(S(C)(=O)=O)n(CC(N)=O)n1 | 0 |

Tested on: T2, YSK4
T2 construct: gene MAP3K19
Details: concentration: 1 μM, replicates: in singlicate; n = 1

| SMILES | %Inh [%] |
| --- | --- |
| Nc1nc(N)c2nc(-c3ccccc3)[nH]c2n1 [SKF-12778] | 68 |
| COc1cc2nccc(Nc3cccc(Oc4ccccc4)c3)c2cc1OC.Cl [GW284543] | 0 |
| CCc1ccc(-c2ccc3c(c2)-c2nn(C)cc2S(=O)(=O)N3C)cc1 | 0 |
| O=C(NCc1cccs1)c1cc(C(=O)c2c(Cl)cccc2Cl)c[nH]1 [GW823670] | 0 |
| CCCC(=O)Nc1n[nH]c2ncc(-c3cccc4ccccc34)cc12 [SB-642057] | 57 |
| CCC(=O)c1c(-c2ccccc2)c2cc(Cl)ccc2c(=O)n1Cc1cc(S(C)(=O)=O)n(CC(F)F)n1 | 0 |
| Nc1ncnc2c1ncn2-c1cccc(F)c1 [SKF-97560] | 40 |
| Cc1c(Cn2c(C)nn3c(=O)cc(N4CCO[C@H](C)C4)nc23)cccc1C(F)(F)F [GSK2373690] | 33 |
| COc1cc(Nc2nccc(N3CCC(NC(=O)C4COc5ccccc5O4)C3)n2)cc(OC)c1OC (stereo not drawn) [GSK1379761] | 8 |
| Cc1ccccc1COc1cc(-n2cnc3cc(Cl)ccc32)sc1C(N)=O [GW813349] | 10 |
| Cc1ccc(-c2ccc3c(ccc4sc5c(c43)NC[C@@H](C)N=C5N(C)C)n2)cn1 | 0 |
| Fc1cccc(CSc2nnc(-c3ccc4c(c3)CCO4)o2)c1 | 20 |
| CN1C(=O)C(Nc2cc(Cl)c(O)c(Cl)c2)=C(c2ccc(Cl)cc2)C1=O [SB-404321] | 0 |
| CCC(=O)c1c(-c2ccccc2)c2cc(Cl)ccc2c(=O)n1Cc1ccc(C(=O)O)cc1 | 0 |
| COc1cc(Nc2nccc(N3CCC(NC(=O)C(C)c4ccc(Cl)cc4)C3)n2)cc(OC)c1OC (stereo not drawn) [GSK1379757] | 29 |
| C[C@@H]1CC[C@H](C(=O)NC2CCCCC2)CN1c1cc(-c2ccc3c(N)n[nH]c3c2)nc(N)n1 [GSK2291363] | 27 |
| COc1ccc(-c2coc3ccc(-c4nnc(SCc5cccc(C#N)c5)o4)cc23)cc1 | 0 |
| CCS(=O)c1ccc(-c2coc3ccc(-c4nnc(C)o4)cc23)cc1 (stereo not drawn) | 15 |

| SMILES | %Inh [%] |
| --- | --- |
| Cc1cc(Nc2nc(-c3cccc(C)n3)nc3ccccc23)ccn1 [GW872411] | 0 |
| COC(=O)c1c(-c2ccccc2)c2cc(Br)ccc2c(=O)n1Cc1ccc(S(C)(=O)=O)cc1 | 13 |
| Nc1nccc2scc(-c3ccc4c(c3)CCN4C(=O)Cc3ccccc3)c12 [GSK2576924] | 36 |
| O=C(NCCNc1ccnc(Nc2ccc(F)cc2)n1)Nc1ccc2c(c1)OCO2 [GSK1379882] | 9 |
| COC(=O)c1c(-c2ccccc2)c2cc(Br)ccc2c(=O)n1Cc1ccc(NC(=O)CCC(=O)O)cc1 | 12 |
| Nc1ncnc2c1ncn2-c1ccc(Cl)cc1 [AH2635] | 27 |
| O=C(Nc1n[nH]c2cc(-c3ccccc3F)ccc12)C1CC1 [SB-733371] | 87 |
| Nc1n[nH]c2nnc(-c3ccccc3)c(-c3ccccc3)c12 [GW554060] | 16 |
| FC(F)(F)c1ccc(-c2ncn(CCCN3CCOCC3)c2-c2ccncc2)cc1 [SB-217780] | 10 |
| COc1ccc(-n2cnc3c(N)ncnc32)cc1 [SKF-97236] | 34 |
| CCC(=O)c1c(-c2ccccc2)c2cc(Cl)ccc2c(=O)n1Cc1cc(C(=O)NC2CC2)n(C)n1 | 0 |
| CCC(=O)c1c(-c2ccccc2)c2cc(Cl)ccc2c(=O)n1Cc1cc(S(C)(=O)=O)n(CCC(C)(C)O)n1 | 0 |
| COC(=O)c1c(-c2ccccc2)c2cc(C)ccc2c(=O)n1Cc1ccccc1 | 0 |
| COc1cc(Nc2ccnc3ccc(C(F)(F)F)cc23)cc(OC)c1OC [GW577382] | 0 |
| COc1ccc(-c2cc3c(C)nc(N)nc3n([C@H]3CC[C@H](OCCO)CC3)c2=O)cn1 | 0 |
| Cc1nnc(-c2ccc3ncn(-c4ccc(S(C)=O)cc4)c3c2)o1 (stereo not drawn) | 21 |
| COc1cc2ncn(-c3cc(OCc4ccc(S(C)(=O)=O)cc4)c(C(N)=O)s3)c2cc1OC [GW869979] | 57 |
| CCC(=O)c1c(-c2ccccc2)c2cc(Cl)ccc2c(=O)n1Cc1cc(S(C)(=O)=O)n(CC(N)=O)n1 | 0 |

From paper PMC5540273 (PLoS ONE, 2017)
